These results are taken from PMC7862700, “An all-to-all approach to the identification of sequence-specific readers for epigenetic DNA modifications on cytosine”.

What all share (test): DAPPL (digital affinity profiling via proximity ligation, sequencing); 10 mM Tris-HCl pH 7.5, 50 mM NaCl, 1 mM DTT, 4% glycerol, room temperature, 30 min; GST-TFs on glutathione beads, 16-mer random dsDNA library, 0.1% formaldehyde crosslink after washing; high values mean tight binding
Settings in all cases: protein: recombinant; tags: N-terminal GST; dsDNA, one strand shown

One assay has as its target T1, FLI1 (Homo sapiens, UniProt Q01543 1-452).
T1 sequence: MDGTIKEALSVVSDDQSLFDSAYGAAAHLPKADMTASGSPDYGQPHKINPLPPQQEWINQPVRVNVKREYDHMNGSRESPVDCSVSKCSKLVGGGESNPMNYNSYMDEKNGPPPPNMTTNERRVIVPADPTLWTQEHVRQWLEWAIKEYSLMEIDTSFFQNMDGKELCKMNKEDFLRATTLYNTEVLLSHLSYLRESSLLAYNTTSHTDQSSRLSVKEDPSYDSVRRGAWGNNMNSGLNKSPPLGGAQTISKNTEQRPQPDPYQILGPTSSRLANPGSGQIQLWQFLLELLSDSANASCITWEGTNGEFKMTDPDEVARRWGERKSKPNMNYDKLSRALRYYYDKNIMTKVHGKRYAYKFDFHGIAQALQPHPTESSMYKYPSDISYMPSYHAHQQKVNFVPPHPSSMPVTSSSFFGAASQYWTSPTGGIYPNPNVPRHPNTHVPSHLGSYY
The method, boiled down:
(§1)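 Beads coated with glutathione captured GST-fused human transcription factors that had been expressed in yeast, and the factors were then given DNA barcodes and pooled with a tag-only sample. The pools were incubated with 200 nmole of a random double-stranded 16-mer DNA library in Tris/NaCl/DTT/glycerol buffer for 30 min at room temperature, washed, crosslinked with 0.1% formaldehyde and proximity-ligated with BsaI/T4 ligase at 37 °C for 1 h. PCR amplification and Illumina NextSeq500 sequencing came last. Binding signal is each hexamer's read frequency for a factor divided by its frequency for the tag-only sample.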

Another assay deals with T2, ELK1 (Homo sapiens, UniProt P19419 1-428).
T2 sequence: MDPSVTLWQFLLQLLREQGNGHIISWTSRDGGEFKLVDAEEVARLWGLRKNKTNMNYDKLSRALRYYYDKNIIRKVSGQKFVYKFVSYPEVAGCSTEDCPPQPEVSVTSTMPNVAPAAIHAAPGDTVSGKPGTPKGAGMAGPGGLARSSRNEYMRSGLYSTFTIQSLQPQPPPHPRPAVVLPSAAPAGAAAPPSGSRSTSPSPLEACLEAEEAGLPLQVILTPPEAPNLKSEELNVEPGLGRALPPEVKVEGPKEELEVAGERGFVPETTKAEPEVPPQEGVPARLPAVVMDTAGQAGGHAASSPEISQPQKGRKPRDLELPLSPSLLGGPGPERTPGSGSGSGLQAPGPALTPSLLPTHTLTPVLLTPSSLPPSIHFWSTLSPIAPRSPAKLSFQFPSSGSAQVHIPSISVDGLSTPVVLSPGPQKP
Summed up:
as §1

The next assay has as its target T3, GABPA (Homo sapiens, UniProt Q06546 1-454).
T3 sequence: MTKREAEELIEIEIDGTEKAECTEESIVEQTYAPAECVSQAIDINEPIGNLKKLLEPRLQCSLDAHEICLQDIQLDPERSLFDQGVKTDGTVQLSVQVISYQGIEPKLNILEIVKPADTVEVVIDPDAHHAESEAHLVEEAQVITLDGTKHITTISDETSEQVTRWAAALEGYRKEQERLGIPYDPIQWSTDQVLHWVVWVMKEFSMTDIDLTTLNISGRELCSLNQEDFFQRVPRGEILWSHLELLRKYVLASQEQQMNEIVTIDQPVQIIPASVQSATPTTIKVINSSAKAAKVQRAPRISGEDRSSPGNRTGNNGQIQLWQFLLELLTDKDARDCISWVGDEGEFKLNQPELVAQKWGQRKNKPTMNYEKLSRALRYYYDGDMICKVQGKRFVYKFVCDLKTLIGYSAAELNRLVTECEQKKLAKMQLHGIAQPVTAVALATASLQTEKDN
Summed up: as §1

A further assay concerns the target T4, ERG (Homo sapiens, UniProt P11308 1-479).
T4 sequence: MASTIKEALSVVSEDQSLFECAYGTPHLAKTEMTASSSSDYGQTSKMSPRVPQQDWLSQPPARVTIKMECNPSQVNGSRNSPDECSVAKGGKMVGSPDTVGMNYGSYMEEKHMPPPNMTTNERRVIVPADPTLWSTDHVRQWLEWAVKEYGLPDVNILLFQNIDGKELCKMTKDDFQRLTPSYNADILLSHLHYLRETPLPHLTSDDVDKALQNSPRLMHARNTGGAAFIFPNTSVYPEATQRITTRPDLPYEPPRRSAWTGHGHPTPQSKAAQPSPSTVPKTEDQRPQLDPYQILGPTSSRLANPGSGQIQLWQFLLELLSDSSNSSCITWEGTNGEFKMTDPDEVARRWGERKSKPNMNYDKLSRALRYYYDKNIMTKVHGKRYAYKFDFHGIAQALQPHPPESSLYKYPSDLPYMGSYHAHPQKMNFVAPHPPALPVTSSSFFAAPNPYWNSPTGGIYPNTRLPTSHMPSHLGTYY
The method, boiled down:
as §1

In another assay the target is ELF1 (Homo sapiens, UniProt P32519 1-619). The method, boiled down: as §1
Chain of ELF1 (P32519 whole entry): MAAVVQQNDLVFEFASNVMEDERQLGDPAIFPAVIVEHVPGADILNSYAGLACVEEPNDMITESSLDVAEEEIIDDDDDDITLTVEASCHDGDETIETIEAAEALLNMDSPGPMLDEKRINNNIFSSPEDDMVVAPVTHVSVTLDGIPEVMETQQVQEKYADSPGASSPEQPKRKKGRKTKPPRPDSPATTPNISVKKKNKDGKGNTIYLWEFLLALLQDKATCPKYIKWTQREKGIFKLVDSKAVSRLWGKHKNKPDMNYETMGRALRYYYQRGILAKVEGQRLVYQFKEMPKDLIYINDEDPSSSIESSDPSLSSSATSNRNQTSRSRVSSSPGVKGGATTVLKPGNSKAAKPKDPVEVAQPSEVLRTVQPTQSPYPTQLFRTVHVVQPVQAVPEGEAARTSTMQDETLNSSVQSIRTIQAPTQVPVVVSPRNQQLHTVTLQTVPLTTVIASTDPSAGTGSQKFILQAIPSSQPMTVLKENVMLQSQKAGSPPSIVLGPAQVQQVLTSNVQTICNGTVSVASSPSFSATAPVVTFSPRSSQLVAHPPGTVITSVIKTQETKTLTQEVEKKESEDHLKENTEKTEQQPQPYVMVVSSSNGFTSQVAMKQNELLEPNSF
Another assay has as its target SPI1 (Homo sapiens, UniProt P17947 1-270). Summed up:
as §1

For another assay, the target named is SPIB (Homo sapiens, UniProt Q01892 1-262). Summed up: as §1
Chain of SPIB (Q01892 whole entry): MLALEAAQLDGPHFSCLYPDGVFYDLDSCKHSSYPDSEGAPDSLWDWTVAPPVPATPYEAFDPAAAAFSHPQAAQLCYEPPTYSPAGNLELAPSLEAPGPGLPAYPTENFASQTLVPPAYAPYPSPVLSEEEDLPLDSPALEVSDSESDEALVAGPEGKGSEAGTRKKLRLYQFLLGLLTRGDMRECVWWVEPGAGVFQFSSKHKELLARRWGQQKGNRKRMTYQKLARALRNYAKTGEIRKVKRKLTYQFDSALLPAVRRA
For a further assay, the target named is T5, ELK3 (Homo sapiens, UniProt P41970 1-407).
T5 sequence: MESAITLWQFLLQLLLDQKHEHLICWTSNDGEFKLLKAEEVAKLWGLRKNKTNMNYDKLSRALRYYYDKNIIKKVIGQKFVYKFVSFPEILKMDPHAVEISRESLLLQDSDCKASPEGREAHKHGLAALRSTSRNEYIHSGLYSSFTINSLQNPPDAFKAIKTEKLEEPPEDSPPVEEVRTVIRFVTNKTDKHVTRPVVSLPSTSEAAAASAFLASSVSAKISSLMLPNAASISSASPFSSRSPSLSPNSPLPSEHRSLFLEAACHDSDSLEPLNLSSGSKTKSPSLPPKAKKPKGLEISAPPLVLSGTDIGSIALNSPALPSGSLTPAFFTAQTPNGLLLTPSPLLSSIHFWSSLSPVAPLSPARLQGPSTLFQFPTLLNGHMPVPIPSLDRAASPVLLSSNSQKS
Summed up:
as §1

The target of the next assay is T6, FEV (Homo sapiens, UniProt Q99581 1-238).
T6 sequence: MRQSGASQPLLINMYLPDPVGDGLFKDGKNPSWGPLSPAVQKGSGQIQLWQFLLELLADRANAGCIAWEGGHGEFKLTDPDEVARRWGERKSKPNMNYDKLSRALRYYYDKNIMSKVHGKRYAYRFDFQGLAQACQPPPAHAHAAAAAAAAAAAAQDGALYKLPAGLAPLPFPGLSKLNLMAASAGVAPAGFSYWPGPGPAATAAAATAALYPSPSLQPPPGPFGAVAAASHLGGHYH
Summed up:
as §1

Another assay addresses ETV5 (Homo sapiens, UniProt P41161 1-510). The method, boiled down: as §1
Another assay addresses T7, SPIC (Homo sapiens, UniProt Q8N5J4 1-248).
T7 sequence: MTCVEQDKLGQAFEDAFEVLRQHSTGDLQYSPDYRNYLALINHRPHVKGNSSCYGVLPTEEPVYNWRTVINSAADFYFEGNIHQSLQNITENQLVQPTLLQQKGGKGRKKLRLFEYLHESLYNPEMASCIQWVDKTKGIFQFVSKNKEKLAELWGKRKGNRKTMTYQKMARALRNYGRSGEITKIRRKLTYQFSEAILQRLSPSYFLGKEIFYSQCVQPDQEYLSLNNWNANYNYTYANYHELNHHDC
Summed up: as §1

In the next assay the target is ELF4 (Homo sapiens, UniProt Q99607 1-663). The method, boiled down:
as §1

The target in a further assay is T8, ELK4 (Homo sapiens, UniProt P28324-2 1-405).
T8 sequence: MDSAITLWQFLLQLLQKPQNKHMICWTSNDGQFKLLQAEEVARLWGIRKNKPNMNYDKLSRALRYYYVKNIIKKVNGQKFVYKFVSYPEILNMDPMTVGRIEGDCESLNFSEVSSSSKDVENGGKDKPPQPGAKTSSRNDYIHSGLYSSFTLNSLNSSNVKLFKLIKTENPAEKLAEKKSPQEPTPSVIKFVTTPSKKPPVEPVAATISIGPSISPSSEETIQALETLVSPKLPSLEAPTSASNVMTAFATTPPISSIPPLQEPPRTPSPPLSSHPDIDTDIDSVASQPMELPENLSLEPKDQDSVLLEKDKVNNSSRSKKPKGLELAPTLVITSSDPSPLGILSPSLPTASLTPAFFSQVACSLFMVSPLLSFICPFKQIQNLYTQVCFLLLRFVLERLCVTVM
The method, boiled down: as §1

For a further assay, the target named is T9, ETV2 (Homo sapiens, UniProt O00321 1-342).
T9 sequence: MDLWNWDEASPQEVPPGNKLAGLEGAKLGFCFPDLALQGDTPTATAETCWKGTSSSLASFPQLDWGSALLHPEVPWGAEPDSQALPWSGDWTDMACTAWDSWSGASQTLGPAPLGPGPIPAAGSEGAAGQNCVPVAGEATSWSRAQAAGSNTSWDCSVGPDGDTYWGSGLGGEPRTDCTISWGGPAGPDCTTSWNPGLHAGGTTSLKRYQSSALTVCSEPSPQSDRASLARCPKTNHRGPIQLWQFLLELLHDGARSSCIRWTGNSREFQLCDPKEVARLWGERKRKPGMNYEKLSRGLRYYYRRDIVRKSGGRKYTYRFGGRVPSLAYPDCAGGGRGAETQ
The method, boiled down: as §1

The next assay addresses T10, ELF3 (Homo sapiens, UniProt P78545 1-371).
T10 sequence: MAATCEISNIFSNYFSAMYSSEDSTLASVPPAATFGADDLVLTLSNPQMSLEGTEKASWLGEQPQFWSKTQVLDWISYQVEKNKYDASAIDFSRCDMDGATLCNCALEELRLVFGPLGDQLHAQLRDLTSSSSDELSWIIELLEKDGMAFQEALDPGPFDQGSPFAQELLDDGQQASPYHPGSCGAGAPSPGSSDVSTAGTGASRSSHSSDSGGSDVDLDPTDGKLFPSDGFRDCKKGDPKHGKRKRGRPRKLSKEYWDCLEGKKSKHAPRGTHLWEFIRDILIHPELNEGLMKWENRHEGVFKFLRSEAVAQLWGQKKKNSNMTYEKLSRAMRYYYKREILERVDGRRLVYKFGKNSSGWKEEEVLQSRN
The method, boiled down:
as §1

Another assay has as its target ETV1 (Homo sapiens, UniProt P50549 1-477). The method, boiled down:
as §1

A further assay concerns the target T11, EHF (Homo sapiens, UniProt Q9NZC4 1-300).
T11 sequence: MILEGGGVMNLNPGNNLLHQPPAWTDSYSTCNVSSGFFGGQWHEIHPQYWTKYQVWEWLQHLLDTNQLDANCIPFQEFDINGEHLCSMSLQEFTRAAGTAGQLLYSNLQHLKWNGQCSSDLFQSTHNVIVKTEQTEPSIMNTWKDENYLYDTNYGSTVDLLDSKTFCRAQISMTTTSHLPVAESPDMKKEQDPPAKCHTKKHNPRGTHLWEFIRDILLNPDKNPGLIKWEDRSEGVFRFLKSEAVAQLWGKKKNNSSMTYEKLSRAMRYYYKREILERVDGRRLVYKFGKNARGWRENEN
Summed up: as §1

Chain of ETV5 (P41161 whole entry): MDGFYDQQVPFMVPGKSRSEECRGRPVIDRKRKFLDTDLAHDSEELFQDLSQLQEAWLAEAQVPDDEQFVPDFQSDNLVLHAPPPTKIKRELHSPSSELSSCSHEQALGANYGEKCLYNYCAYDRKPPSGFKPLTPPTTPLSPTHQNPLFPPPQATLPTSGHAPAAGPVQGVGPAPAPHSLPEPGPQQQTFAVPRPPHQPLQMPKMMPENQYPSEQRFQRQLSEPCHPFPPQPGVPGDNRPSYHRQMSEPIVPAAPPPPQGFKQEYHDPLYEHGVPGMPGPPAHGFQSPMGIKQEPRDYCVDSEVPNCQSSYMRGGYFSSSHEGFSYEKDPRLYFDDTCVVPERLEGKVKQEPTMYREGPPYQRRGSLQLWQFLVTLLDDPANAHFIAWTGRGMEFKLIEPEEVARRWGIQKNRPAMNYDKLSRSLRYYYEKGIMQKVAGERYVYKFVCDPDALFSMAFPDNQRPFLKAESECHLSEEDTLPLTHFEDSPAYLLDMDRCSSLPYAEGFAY
Chain of ELF4 (Q99607 whole entry): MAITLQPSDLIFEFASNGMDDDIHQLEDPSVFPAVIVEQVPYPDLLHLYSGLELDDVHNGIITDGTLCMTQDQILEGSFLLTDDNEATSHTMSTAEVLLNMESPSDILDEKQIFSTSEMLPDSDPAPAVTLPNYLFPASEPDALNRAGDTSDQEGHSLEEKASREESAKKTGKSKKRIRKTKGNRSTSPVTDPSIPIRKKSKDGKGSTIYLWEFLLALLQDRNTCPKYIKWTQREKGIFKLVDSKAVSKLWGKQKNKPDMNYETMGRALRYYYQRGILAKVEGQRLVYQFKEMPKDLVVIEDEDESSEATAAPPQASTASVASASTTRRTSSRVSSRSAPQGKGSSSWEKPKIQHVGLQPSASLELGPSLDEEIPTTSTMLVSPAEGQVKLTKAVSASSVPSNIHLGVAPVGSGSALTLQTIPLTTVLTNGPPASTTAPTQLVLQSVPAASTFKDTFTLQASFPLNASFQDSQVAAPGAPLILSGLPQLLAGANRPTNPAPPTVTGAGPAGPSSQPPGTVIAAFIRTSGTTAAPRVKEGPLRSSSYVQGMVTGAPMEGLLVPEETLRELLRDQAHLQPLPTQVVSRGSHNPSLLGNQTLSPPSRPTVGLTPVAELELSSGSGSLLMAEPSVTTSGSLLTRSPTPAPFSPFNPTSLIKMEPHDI
Chain of ETV1 (P50549 whole entry): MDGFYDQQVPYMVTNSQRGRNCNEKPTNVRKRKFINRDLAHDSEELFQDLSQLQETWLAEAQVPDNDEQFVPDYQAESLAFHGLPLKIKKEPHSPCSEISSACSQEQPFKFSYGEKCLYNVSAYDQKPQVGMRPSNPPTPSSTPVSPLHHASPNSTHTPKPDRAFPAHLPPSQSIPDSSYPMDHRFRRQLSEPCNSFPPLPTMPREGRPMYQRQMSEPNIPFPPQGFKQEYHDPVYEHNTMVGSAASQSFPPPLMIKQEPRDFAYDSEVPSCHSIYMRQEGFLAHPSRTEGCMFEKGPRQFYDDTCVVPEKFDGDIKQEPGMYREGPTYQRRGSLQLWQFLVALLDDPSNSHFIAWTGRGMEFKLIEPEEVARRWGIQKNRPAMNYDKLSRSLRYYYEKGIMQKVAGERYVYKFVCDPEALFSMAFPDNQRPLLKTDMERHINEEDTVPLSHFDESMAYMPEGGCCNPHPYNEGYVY

For the sequence CCTGTG, the binding signal with FLI1 is 1.06 fold enrichment (6-mer frequency, TF over GST control); with ELK1 it was 1.24 fold enrichment (6-mer frequency, TF over GST control); with GABPA, 1.08 fold enrichment (6-mer frequency, TF over GST control); with ERG, 1.21 fold enrichment (6-mer frequency, TF over GST control); in the assay with ELF1, 1.11 fold enrichment (6-mer frequency, TF over GST control); with SPI1, 1.04 fold enrichment (6-mer frequency, TF over GST control). Also, the binding signal in the assay with SPIB is 1.18 fold enrichment (6-mer frequency, TF over GST control); with ELK3, 1.01 fold enrichment (6-mer frequency, TF over GST control); with FEV, 1.11 fold enrichment (6-mer frequency, TF over GST control); with ETV5, 1.07 fold enrichment (6-mer frequency, TF over GST control); with SPIC, 1.32 fold enrichment (6-mer frequency, TF over GST control); with ELF4 it was 1.11 fold enrichment (6-mer frequency, TF over GST control). Moreover, the binding signal was 1.22 fold enrichment (6-mer frequency, TF over GST control) with ELK4; 1.11 fold enrichment (6-mer frequency, TF over GST control) in the assay with ETV2; 1 fold enrichment (6-mer frequency, TF over GST control) with ELF3; 1.12 fold enrichment (6-mer frequency, TF over GST control) in the assay with ETV1.
Take GCGCTC: the binding signal is 1.26 fold enrichment (6-mer frequency, TF over GST control) with FLI1; 1.2 fold enrichment (6-mer frequency, TF over GST control) with ELK1; 1.16 fold enrichment (6-mer frequency, TF over GST control) with GABPA; 1.15 fold enrichment (6-mer frequency, TF over GST control) with ERG; 1.12 fold enrichment (6-mer frequency, TF over GST control) with ELF1; 1.09 fold enrichment (6-mer frequency, TF over GST control) with EHF. Besides, the binding signal in the assay with SPI1 is 1.13 fold enrichment (6-mer frequency, TF over GST control); with SPIB, 1.18 fold enrichment (6-mer frequency, TF over GST control); in the assay with ELK3, 1.15 fold enrichment (6-mer frequency, TF over GST control); with FEV, 1.06 fold enrichment (6-mer frequency, TF over GST control); in the assay with ETV5, 1.13 fold enrichment (6-mer frequency, TF over GST control); in the assay with SPIC, 1.04 fold enrichment (6-mer frequency, TF over GST control). In addition, the binding signal with ELF4 was 1.24 fold enrichment (6-mer frequency, TF over GST control); in the assay with ELK4, 1.19 fold enrichment (6-mer frequency, TF over GST control); in the assay with ETV2, 1.22 fold enrichment (6-mer frequency, TF over GST control); with ELF3 it was 1.19 fold enrichment (6-mer frequency, TF over GST control).
